From PubChem BioAssay AID652040 (Broad Institute, 2013) come the findings set out here.

Results with a measured potency or affinity are listed apart. Activity calls are given as the source filed them.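 How the source made its calls: active means falling luciferase signal whose fitted half-maximal concentration is at most twice the top tested dose; inconclusive means flat inhibition between 30 and 70% or a poor curve fit; inactive means the rest.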

The experiment can be described thus: off-target signal loss in HeLa-CEM21 co-culture – HeLa F-luc CTL cells, cherry-picked, counter-screen for HIV-1 Env fusion inhibitor project, dose response (AID 652040).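 Further: more negative values mean stronger loss of luciferase signal.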 The settings on record: HeLa-F-luc CTL cells with CEM21, firefly luciferase counterscreen; series mostly up to 35 µM. A general note: A counterscreen serves to expose hits that act by an unwanted route or on another target.
Take `Oc1ccc(C=NNc2ccccn2)c(O)c1`: the molecule was classed as inactive.
For `C=CCN1C(=S)CC(c2ccccc2)=Nc2ccccc21` the value was “inactive”.
For `C=C(C)CN(CC)c1nc(N)c2c(N)nc3c(c2c1C#N)CC(=O)N3C12CC3CC(CC(C3)C1)C2` the value was “inactive”; for `COCc1[nH]nc2c1C(c1ccc(F)cc1)N(Cc1ccccc1)C2=O` (stereo not drawn), “inactive”.
For `CCN(c1nc(N)c(C(=O)N=C(N)N)nc1Cl)C(C)C` the value was “inactive”; for `O=C(NNC(=O)C(c1ccccc1)c1ccccc1)c1ccccn1`, “inactive”; for `Cc1ccc(Cn2ncc3c(N4CCN(Cc5ccc(Cl)cc5)CC4)ncnc32)cc1`, “inactive”.
Turning to `O=C(c1ccccc1)N1CCN(c2ncnc3sc4c(c23)CCC4)CC1`, the result was inactive.
In the case of `Cc1ccccc1-n1c(=O)c2ccccc2n2cnnc12` it was “inactive”; in that of `CC(c1nc2ccccc2c(=O)[nH]1)N(C)CCOc1ccc(Cl)cc1` (stereo not drawn), “inactive”.
In the case of `CC(CCc1ccco1)NC(=O)CCc1nnc2ccc(NCc3ccccc3Cl)nn12` (stereo not drawn) it was “inactive”; in that of `Cc1ccc(-n2nnnc2SCn2nnc3ccccc3c2=O)c(C)c1`, “inactive”; in that of `COc1ccc(-c2nn(C)c(=O)c3ccccc23)cc1NC(=O)Cn1nc(C)c2ccccc2c1=O`, “inactive”.
For `COc1ccc(/C=C/c2cc(-c3ccc(C)cc3)o[n+]2C)cc1` the value was “inactive”.
`COc1ccc(OC)c(NC(=O)COc2ccc3c(c2)CCC3)c1`: the result was inactive.
For `COc1ccc(S(=O)(=O)N2CCCCC2)cc1NC(=O)CCCOc1ccc(C)cc1` the value was “inactive”; for `CCOC(=O)CN1CCCc2nc(C)c(C)cc21`, “inactive”.
In the case of `Cc1cc2ncn(S(=O)(=O)N3CCCCC3)c2cc1C` it was “inactive”.
